Screening data as filed in PubChem.
PfHsp40 yeast = restores yeast growth despite PfHsp40 toxicity; S. cerevisiae expressing PfHsp40, growth rescue, ATP luminescence; growth rescue, % at 12.5 µM; 0.68% of 340,000 active; in the data active means growth rescue above about 28%, passing the limit was not always enough; inconclusive means no clear call, values can overlap the other calls;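 further: yeast W303a lacking pdr1 and pdr3 grown in galactose medium; growth measured after three days at 30 °C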
Sa ugtP lethal = kills S. aureus RN4220 lacking UgtP; S. aureus RN4220 ugtP deletion, OD600 growth, 16 h; growth inhibition, % (concentration not given with the values); 0.54% of 330,000 active; AID 1259309; in the data active means growth inhibition above about 68%;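 further: plate controls were untreated wells for no effect and antibiotic for full effect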
PrPC TRFRET = cell surface PrPC inhibition, primary TR-FRET screen. P04156. TR-FRET read-out. inhibition, % at 13.8 µM. 0.43% of 370,000 active. AID 720596; in the data active means inhibition above about 24%; further: 0% = median of the test wells and 100% = reference compound wells
RN4220 kill = kills Staphylococcus aureus RN4220. S. aureus RN4220 growth, OD600, 16 h. inhibition, % (test concentration not listed). 0.33% of 330,000 active; in the data active means inhibition above about 85%;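 further: plate controls were untreated cells for no effect and reference antibiotic for full effect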
DUSP3 inh = inhibitors of human VHR1 phosphatase (DUSP3). recombinant VHR phosphatase, pNPP absorbance. P51452. 0.52% of 290,000 active. inhibition, % at 13.3 µM. AID 1654; in the data active means inhibition above about 50%
Target sequence (P51452 whole entry, looked up): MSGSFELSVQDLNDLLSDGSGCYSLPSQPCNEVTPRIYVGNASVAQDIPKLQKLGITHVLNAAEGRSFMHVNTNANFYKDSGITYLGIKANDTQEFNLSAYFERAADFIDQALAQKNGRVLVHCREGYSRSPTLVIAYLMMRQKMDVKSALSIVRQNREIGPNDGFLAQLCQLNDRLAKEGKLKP
The depositor's hits bear a star; ? = inconclusive; / = not tested or not shown; + = active, no number. Most compounds without a hit are left out; they make up all but 1.8% or so of the library.

SMILES	PfHsp40 yeast	Sa ugtP lethal	PrPC TRFRET	RN4220 kill	DUSP3 inh
COc1ccc(NC(=O)Nc2ccc3c(c2)CC(=O)N(C(C)CO)CC(C)C(CN(C)Cc2ccc(C(=O)O)cc2)O3)cc1 (centres undefined)	/	5	/	9	/
COC(=O)CSc1nc2cc3c(cc2cc1C)OCCO3	163*	1	9	17	8
NNC(=O)c1[nH]c2ccc(Br)cc2c1-c1ccccc1	0	-17	6	-7	3
Cc1ccsc1/C=C/c1ccc2ccccc2n1	2	22	-7	1	27
CN(C)CCCNc1ccc(-c2n[nH]c(=O)c3ccccc23)cc1[N+](=O)[O-]	0	10	-42	6	55*
O=S(=O)(/C=C/c1ccccc1)NC1CCCCCC1	63*	-16	-1	10	26
Cc1nn(Cc2ccc(Cl)cc2Cl)c(Cl)c1C=CC(=O)OCC(=O)NCC(F)(F)F	/	1	/	5	/
O=C(c1ccc(S(=O)(=O)N2CCCCCC2)cc1)N1CCC(CN2C(=O)c3cccc4cccc(c34)C2=O)CC1	44*	-12	-6	-4	8
CCCOC(=O)c1ccc(NC(=O)CC(C)(C)C)cc1	52*	0	11	-7	22
O=C(Nc1ccccn1)c1ccc(Cl)s1	1	7	2	2	41
CC(CCC(=O)O)C1CCC2C3C(=O)CC4CC(=O)CC[C@]4(C)C3CC(=O)[C@]12C (some centres undefined)	/	-6	/	1	/
FC(F)Sc1ccc(NC(=S)NCc2ccccc2)cc1	22	-4	3	-7	-2
c1ccc(-c2nnc(-c3ccccn3)c(-c3ccccn3)n2)nc1	/	2	-16	1	-3
O=C(c1ccc(Cl)c(Cl)c1)N1CCC(=O)N(C(COCc2ccc(Cl)cc2)Cc2ccccc2)CC1 (centres undefined)	30*	-18	5	-6	16
CCCS(=O)(=O)c1c(S(=O)(=O)CCC)c2c(C)cccn2c1C(=O)N/N=C/c1cc(O)cc(O)c1	452*	/	19	/	-20
CSc1ccc(C(=O)C2CCCN(Cc3cccnc3)C2)cc1 (centres undefined)	-1	/	-4	/	58*
CC(C)(C)NS(=O)(=O)c1ccc(CCC(=O)Nc2ccc3c(c2)OCCO3)cc1	1	1	8	2	51*
CN(Cc1nc(-c2ccncc2)no1)S(=O)(=O)c1ccc(Cl)cc1	1	-4	-3	0	51*
O=C1NC[C@@H](Cc2cccc3ccccc23)N(CCc2cc(C(F)(F)F)cc(C(F)(F)F)c2)C1=O	44*	/	-7	/	11
CCOC(=O)C1=Nc2cccc3c(O)ccc1c23	/	/	-31	/	/
COc1ccc(C(=O)NC(=S)Nc2ccc(CN3CCOCC3)cc2)cc1Cl	-2	86*	12	8	-3
CN1CCC(=O)N([C@H](CC#N)c2ccccc2)CC1	0	/	-2	/	52*
CC(C)CNS(=O)(=O)c1ccc(CCC(=O)NC2CCCC2)cc1	-1	1	-1	6	52*
CSc1ccc(C(=O)C2CCCN(C(=O)CCc3cnn(C)c3)C2)cc1 (centres undefined)	0	3	-1	1	50*
CC1=C(C(=O)OCC(Cl)(Cl)Cl)N2C(=O)C(NC(=O)Cc3ccccc3)C2SC1 (centres undefined)	-1	14	2	4	12
SMILES	PfHsp40 yeast	Sa ugtP lethal	PrPC TRFRET	RN4220 kill	DUSP3 inh
NC1=NCC(Cc2ccccc2)N1CCc1cc(C(F)(F)F)cc(C(F)(F)F)c1 (centres undefined)	/	-1	/	-16	/
Cc1nc(N2CCN(C(=O)c3ccco3)CC2)c2oc3ccccc3c2n1	0	-1	6	9	29
COC(=O)c1ccc(C23CC4(C2)C(CN(Cc2ccc(-c5ccccc5)cc2)C4c2ccccc2)C3c2ccc(Cl)nc2)cc1 (centres undefined)	/	2	/	1	/
COC(=O)C1=C(c2ccccc2OCc2ccccc2)CC2CCC1N2C(=O)NCc1ccccc1 (centres undefined)	/	6	/	-6	/
O=C(NC(=S)Nc1ccccc1N1CCCCC1)c1ccc(F)cc1Cl	0	91*	4	-13	14
Nc1nnc(-c2ccc([N+](=O)[O-])o2)s1	0	92*	-61	98*	/
O=C(/C=C/c1cccs1)NC(=S)Nc1ccccc1	-1	+	1	97	12
COc1ccc(OCC(O)Cn2c(N3CCCCC3)nc3c2c(=O)[nH]c(=O)n3C)cc1 (centres undefined)	-2	6	2	7	17
CC(=NNC(=S)N1CCN(C2CCCCCC2)CC1)c1ccccn1	81*	/	13	/	/
O=Cc1cc(OCc2ccccc2)ccc1[B-](F)(F)F	160*	/	11	/	/
N#Cc1c(Nc2ccccc2)[n+]([O-])c2ccc(Cl)cc2[n+]1[O-]	69*	/	-8	/	/
Cc1ccc(OC/C(O)=C(\C#N)c2nc3ccccc3s2)cc1	0	84*	8	78	-5
COc1cc(C=NNC(=O)CCc2n[nH]c(=O)[nH]c2=O)ccc1O	/	6	/	3	/
Cc1cccc(OCC(=O)NCCNC(=O)c2ccncc2)c1	0	7	1	2	60*
Cc1ccc(OCC(=O)c2c(O)c3ccccc3oc2=O)cc1C	1	58	2	58	13
CC(C)(OC1OC(CO)C(O)C(O)C1O)C1Oc2ccc3ccc(=O)oc3c2C1O (centres undefined)	/	5	/	10	/
C(=N\N1CCOCC1)/c1cccs1	0	/	4	/	37
Cc1ccc(CSc2ccc(-c3ccco3)nn2)cc1	2	13	9	3	53*
C/C(C=Nn1c(-c2cc(C)[nH]n2)n[nH]c1=S)=C\c1ccccc1	/	-14	/	16	/
Cc1ccc(-c2nc3ccccc3o2)cc1NC(=S)NC(=O)/C=C/c1ccco1	5	25	1	6	5
COc1ccc2c(c1)CCCC2NS(=O)(=O)OCC(Cl)(Cl)Cl (centres undefined)	7	-31	-1	14	9
Clc1ccc(CSC(Cn2ccnc2)c2ccc(Cl)cc2Cl)cc1 (centres undefined)	147*	85	12	97*	-7
CCOC(=O)c1sc(NC(=O)C2CC2)cc1C	-1	3	5	3	35
C[C@@]12C(=O)OC(=O)[C@]1(C)C1CCC2O1	-1	/	41*	/	/
O=C1C(=O)c2cccc3cccc1c23	2	5	-13	2	-8
Cc1ccc(-n2nc(C(=O)N3CCOCC3)cc2-c2ccc(Cl)cc2)cc1	0	92*	-5	-3	-7
CC1CCC2C(C)C(=O)OC3OC4(C)CCC1C32OO4 (centres undefined)	137*	21	0	7	/
COc1cc(C)c2occ(C(C)=NO)c2c1	/	14	/	8	/
